Source: PubChem BioAssay (National Center for Advancing Translational Sciences (NCATS))
Lassa entry inh = inhibitors of Lassa virus binding or cell entry | Lassa virus pseudotype entry inhibition, cell reporter | Potency, µM (series often up to 37.9 µM), inactives show top-dose activity change, negative = inhibition, most hits filed as inhibitors | actives 1.2% (n = 300,000); calls by dose curve; tested in HEK293 cells; also: potency is read from the fitted curve at half-maximal effect; % is scaled to controls: 0 for no effect and ±100 for the full control effect; nearly all actives have a fitted effect of over 50% in size
HCV inhibitor = HCV inhibition | Huh7.5.1 HCVcc-Cre infection, luciferase reporter, 44 h | Potency, µM (series often up to 41.8 µM), for inactives: at the highest dose activity change, negative = inhibition, most hits filed as inhibitors | actives 3.4% (n = 340,000) | AID 651820; active = well fitted inhibition curve with a large enough effect; inconclusive = small, poorly fitted or top-dose-only effect, or another doubt; inactive = no such curve, though single readings can be large or run the other way; also: potency is read from the fitted curve at half-maximal effect; % is scaled to controls: 0 for no effect and ±100 for the full control effect
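Infectious HCVcc-Cre (~0.5 moi) was added to cells just after compound, with cells seeded 4 h earlier at 1,000 per well. Luciferase activity after 44 h culture reported infection; substrate was incubated 15 min at room temperature before reading.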
MARV entry inh = inhibitors of Marburg virus binding or cell entry | Marburg virus pseudotyped entry inhibition, cell reporter | Potency, µM (top dose mostly 37.8 µM), inactives show at the highest dose activity change, negative = inhibition, usual class: inhibitors | actives 1.8% (n = 300,000); calls by dose curve; tested in HEK293 cells; also: potency is read from the fitted curve at half-maximal effect; % is scaled to controls: 0 for no effect and ±100 for the full control effect
FMDV inh = antivirals against foot and mouth disease virus | FMDV antiviral cell-based qHTS | Potency, µM (titrated, usually from 57.9 µM), for inactives: at the highest dose activity change, negative = inhibition, most hits filed as inhibitors | actives 1.2% (n = 410,000) | AID 1159524; calls by dose curve; tested in HEK293T cells; also: read-out not given here; potency is read from the fitted curve at half-maximal effect; % is scaled to controls: 0 for no effect and ±100 for the full control effect; nearly all actives have a fitted effect of over 45% in size
Shiga inhibitor = Shiga toxin inhibition | AID 2315 | Vero cells, Shiga toxin protein synthesis inhibition reporter | inhibition, % at 38.7 µM | actives 9.2% (n = 290,000); in the data active = inhibition mostly above about 28%, no sharp cut-off; inactive = mostly below about 43%; also: 0% is about no effect
Cycloheximide cs = counter-screen for Shiga toxin inhibitors: cycloheximide protein synthesis inhibition. actives 12% (n = 300,000). cell reporter, cycloheximide protein synthesis inhibition counterscreen. max response, %; in the data active = max response mostly above about 13%, no sharp cut-off; inactive = mostly below about 14%; also: read at 38.3 µM for the half of the compounds with a filed dose; 0% is about no effect
An asterisk follows results filed as active; ? = inconclusive; · = no result shown; [ ] = another dose, or the depositor's remark. Compounds with a hit are over-represented: about 13% of the library has one in this group of screens.

SMILES | Lassa entry inh | HCV inhibitor | MARV entry inh | FMDV inh | Shiga inhibitor | Cycloheximide cs
CC1(C)CC(N=Cc2c(O)n(Cc3ccc4c(c3)OCO4)c(=O)c3ccccc23)CC(C)(C)N1 | ? | 11µM* | ? | -19% | 6 | -4
O=C(Nc1nc2ccccc2[nH]1)C1CC1 | 22% | ? | -18% | 67% | 45 | 23*
Cc1cc(C(=O)NCCC2=CCCCC2)ccc1[N+](=O)[O-] | ? | 2% | 0%[46.1 µM] | 20% | 96* | 49*
CCC1=NN(C(=O)C(=O)Nc2ccccc2OC)C(O)(C(F)(F)F)C1 (stereo unspecified) | 10% | 14% | -15% | · | 2 | -2
C=CCN1N=C(/C=C/c2ccccc2)CCC1=O | -13% | 9% | 19%[46.1 µM] | 19% | 51 | 20*
O=C(O)C1=NOC(CNc2ncc(C(F)(F)F)cc2Cl)C1 (stereo unspecified) | 18%[46.1 µM] | 24% | -11%[46.1 µM] | 34% | -2 | -1
O=C(Nc1ccc(N2CCN(C(=O)c3ccc(Cl)cc3)CC2)cc1)c1cc2ccccc2o1 | -13% | 13% | -25% | ? | 22 | -2
O=C(N/N=C/c1ccc(-c2ccccc2C(=O)O)o1)c1cccs1 | 26%[46.1 µM] | 11% | ? | 21% | 49* | 33*
CN(CC(=O)Nc1ccccc1Br)C(=O)c1ccccc1Cc1ccccc1 | · | ? | · | -18% | · | ·
O=C(COC(=O)c1ccc(O)cc1O)c1ccc2c(c1)OCO2 | -21% | 1% | 0% | 17% | 92* | 76*
O=C(Cn1nc(-c2ccccc2)c2ccccc2c1=O)Nc1cccc(O)c1 | · | -18% | ? | -13% | -9 | -2
COc1ccc(CNC(=O)c2cc(C(C)=O)c[nH]2)cc1 | -24%[46.1 µM] | 5% | -1%[46.1 µM] | -2% | -4 | 6
CC1c2ccccc2-n2nncc2CN1CC1CCCCC1 (stereo unspecified) | · | -3%[8.37 µM] | · | -24% | · | ·
COc1ccc(C)cc1C1=Nc2ccccc2C1(C)C | 10% | 13% | 20% | -23% | 10 | 8
CSc1nsc(SCC(=O)Nc2ccc(F)cc2F)n1 | 20% | -12% | ? | 39% | 52* | 32*
Cc1ccc(C(=O)NCC(=O)OCn2nnc3ccccc3c2=O)cc1 | · | ? | · | -16% | · | ·
COc1cccc2c(=O)c(SC(F)(F)C(F)C(F)(F)F)c(C)[nH]c12 (stereo unspecified) | 4% | ? | -9% | 67% | 52* | 33
CCc1ccc(NC(=O)CSc2ccc(-c3sc(C)nc3C)nn2)cc1 | · | 11µM* | · | -21% | -5 | 8
Cc1ccc(NC(=O)c2sc3nc(C)nc(N4CCN(c5ccccn5)CC4)c3c2C)c(C)c1 | -26% | 3% | 11µM* | -25% | -3 | -4
O=C(c1cc(-c2ccccc2Cl)on1)N1CCCC1 | ? | -10% | 11µM* | -20% | 33 | 14*
O=C(Nc1ccncc1)c1ccc(F)cc1 | -1% | 18% | 8% | -14% | 4 | 8
COc1ccc(Cl)cc1NC(=O)CSC1=Nc2ccccc2C2=NC(CCC(=O)NCc3ccco3)C(=O)N12 (stereo unspecified) | 0%[46.1 µM] | · | 10%[46.1 µM] | -19% | · | ·
CCn1c(SCC(=O)Nc2nc(-c3ccc(C)cc3)cs2)nnc1-c1ccccc1O | ? | 6.3µM* | ? | 16µM* | -3 | 0
CCN(Cc1ccc(OC)c(COC)c1)CC1CCCN(CCc2cccc(F)c2)C1 (stereo unspecified) | · | 13µM* | · | -9% | 3 | 3
Cc1cc([N+](=O)[O-])cc(/C=N/n2c(C)nc3ccccc3c2=O)c1O | -16%[46.1 µM] | -21% | ? | ? | 12 | 1
SMILES | Lassa entry inh | HCV inhibitor | MARV entry inh | FMDV inh | Shiga inhibitor | Cycloheximide cs
Cc1cc(NS(=O)(=O)c2cccs2)no1 | -2% | 19% | 12% | -8% | 20 | -4
CC(C)CN1CCc2nc(N3CCN(c4ncccn4)CC3)ncc2C1 | ? | · | · | 3% | · | ·
O=C(Nc1ncccc1O)c1cc2ccccc2o1 | 1.3µM* | 2% | ? | ? | · | ·
COC(=O)C1=C(C)N(c2cc(C)cc(C)c2)/C(=C/c2ccc(O)cc2)C1=O | · | ? | · | ? | 4 | 3
CN(CC(=O)Nc1cccc(S(=O)(=O)N2CCCC2)c1)CC(=O)Nc1ccc(Cl)c(C(F)(F)F)c1 | ? | 18µM* | ? | -22% | · | ·
CCOC(=O)N/N=C/c1ccc(F)cc1F | 9% | 4% | ? | 11% | 57* | 30*
CCC(C)S(=O)(=O)c1oc(-c2cccs2)nc1S(=O)(=O)c1ccccc1 (stereo unspecified) | ? | · | ? | 28µM* | · | ·
Cc1cccc(NP(=O)(Oc2ccccc2F)Oc2ccccc2F)c1 | ? | -19% | ? | 2% | -2 | -2
Cc1ccc(C2CC(c3ccco3)n3ncnc3N2)cc1 (stereo unspecified) | · | 16% | · | -15% | -19 | -2
CCN1CCC(CNCc2cn(-c3ccc(OC)cc3)nc2-c2ccccc2Cl)C1 (stereo unspecified) | ? | 11µM* | 4µM* | 35% | 1 | 1
O=C1NC[C@@H](CCCCN2C[C@H](Cc3ccc(O)cc3)N(CC3CCCCC3)C(=O)C2=O)N(CCC2CCCCC2)C1=O | · | · | · | -10% | · | ·
CC(=O)Nc1cc2nc(C)n(Cc3ccccc3)c2nc1C | -12%[46.1 µM] | -11% | -10%[46.1 µM] | -6% | -6 | -1
COc1ccccc1C(=O)N/N=C/c1cnc2ccccc2n1 | ? | 17% | -19% | 20% | 125* | 59*
CC(C)(C)NC(=O)C1CC2CCCCC2CN1 (stereo unspecified) | 11% | 19% | -8%[46.1 µM] | -13% | 9 | -8
N/C(=N\OC(=O)CCCOc1ccccc1)c1ccccn1 | 6%[46.1 µM] | 13% | 2%[46.1 µM] | -7% | 42* | 26*
Cc1ccc(-c2cc(C(=O)Nc3ccc(S(=O)(=O)N4CC(C)OC(C)C4)cc3)[nH]n2)c(O)c1 (stereo unspecified) | -16% | 4% | -9% | -27% | 8 | -1
CC(=NCc1ccco1)c1c(O)n(-c2ccccc2C)c(=O)[nH]c1=O | ? | 20% | 14% | -14% | 67 | 6
COCCN=c1scc(C)n1/N=C/C1CC2C=CC1C2 (stereo unspecified) | · | 12% | -10%[46.1 µM] | 22% | 55 | 13*
CN(c1ccc(C(=O)N2CCN(Cc3ccc4c(c3)OCO4)CC2)cc1)S(=O)(=O)c1ccccc1 | -27% | 6.3µM* | ? | ? | -6 | -3
Nc1nnc(COc2ccccc2)s1 | ? | -8% | -2% | -5% | 1 | 8
c1ccc(CSc2nnc(Cc3ccccc3)o2)cc1 | -8% | 8% | -10%[46.1 µM] | 68% | 54* | 40*
Fc1c(F)c(F)c(N/N=C/c2c[nH]c3ccccc23)c(F)c1F | -18% | ? | ? | 7% | 23 | 16*
CC(C)(C)CC(=O)Nc1cc(S(=O)(=O)N2CCCCCC2)ccc1Cl | -12% | ? | ? | -20% | -12 | -5
CC1CCN(C(=O)COC(=O)C2CCN(S(=O)(=O)c3ccc(Cl)c(C(F)(F)F)c3)CC2)CC1 | 13% | 16% | 12% | -10% | · | ·
COc1ccc(C2/C(=C(/O)c3ccccc3)C(=O)C(=O)N2CO)cc1 (stereo unspecified) | 4% | -17% | -7%[46.1 µM] | -13% | -16 | -2
CCOC(=O)Cn1c2ccccc2c2nc3ccccc3nc21 | 8% | 7% | 1%[46.1 µM] | -7% | 28 | 12*
Cc1ccc(C2=NNC(c3cccc(F)c3)S2)cc1 (stereo unspecified) | · | -12% | · | -70% | 3 | 8
O=S(=O)(CCSc1ccccn1)c1nc2ccccc2s1 | -26% | ? | ? | ? | -2 | 20*
